Experimental findings from PubChem BioAssay (Tox21) are described below.

Experiment [1] in a line: qHTS assay to identify small molecule agonists of the androgen receptor (AR) signaling pathway in the presence of an antagonist - cell viability counter screen (AID 1259379).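 Further: MDA-kb2 human breast cancer cells carrying an MMTV luciferase reporter; series mostly up to about 92 µM; nearly all actives have a fitted effect of over 25% in size.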 The gist of the method:
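In MDA-kb2 cells (human breast carcinoma, MMTV-luciferase), compounds at 15 concentrations plus 3.0uM nilutamide; 16 hr, 37C, 0% CO2; CellTiter-Fluor fluorescence read for viability.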

Experiment [2] deals with Estrogen receptor (Homo sapiens) (UniProt P03372). As to the kind of experiment: qHTS assay to identify small molecule agonists of the estrogen receptor alpha (ER-alpha) signaling pathway in the presence of an antagonist (AID 1259383; calls by dose curve; further: top concentration of the series differs between compounds; nearly all actives have a fitted effect of over 15% in size). Put shortly: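 In VM7Luc4E2 cells, 4,000 per well, compounds at 15 concentrations were co-incubated 22hr at 37C with 10.0nM final ICI-182,780. Luminescence from the stably transfected 4×ERE-luciferase reporter was recorded 30min after ONE-Glo addition.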
Sequence of Estrogen receptor (Homo sapiens) (P03372 whole entry, looked up): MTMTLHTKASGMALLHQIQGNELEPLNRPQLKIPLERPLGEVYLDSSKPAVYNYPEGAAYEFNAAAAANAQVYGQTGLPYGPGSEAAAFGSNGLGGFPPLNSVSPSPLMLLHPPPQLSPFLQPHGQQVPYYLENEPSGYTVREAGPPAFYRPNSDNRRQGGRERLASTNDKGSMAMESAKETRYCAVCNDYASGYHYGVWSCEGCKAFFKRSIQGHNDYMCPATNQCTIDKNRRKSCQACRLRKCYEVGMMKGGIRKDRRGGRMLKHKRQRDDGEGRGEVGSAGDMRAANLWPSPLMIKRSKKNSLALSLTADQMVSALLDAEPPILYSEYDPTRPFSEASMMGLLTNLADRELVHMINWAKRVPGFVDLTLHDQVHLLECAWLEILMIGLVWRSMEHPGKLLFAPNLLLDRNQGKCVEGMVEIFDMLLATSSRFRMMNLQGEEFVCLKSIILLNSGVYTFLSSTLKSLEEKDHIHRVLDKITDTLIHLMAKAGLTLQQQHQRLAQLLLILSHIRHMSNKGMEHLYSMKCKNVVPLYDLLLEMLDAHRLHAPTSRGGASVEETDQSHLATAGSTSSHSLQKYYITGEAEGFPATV

Experiment [3] is described as follows: qHTS assay to identify small molecule agonists or antagonists of the thyroid stimulating hormone receptor (TSHR) signaling pathway - wild type cell line counter screen (AID 1259384; calls by dose curve). The gist of the method: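 Wild-type HEK293 cells were plated 18 h at 37 C/5% CO2, pin-dosed with compound plus Ro20-1724 medium, held 30 min at room temperature, then given cAMP-d2 and anti-cAMP-cryptate; fluorescence was read after 1 h. Fifteen concentrations, triplicate.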
Background: qHTS replaces the single test concentration by a dilution series.

Experiment [4] deals with Thyrotropin receptor (Homo sapiens) (UniProt P16473). As to the kind of experiment: qHTS assay to identify small molecule antagonists of the thyroid stimulating hormone receptor (TSHR) signaling pathway (AID 1259385; calls by dose curve; further: nearly all actives have a fitted effect of over 20% in size). The gist of the method:
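TSHR-HEK293 cells were plated and held 18 h at 37C/5% CO2, then given compound plus Ro20-1724 and stimulated with TSH at 1.5 ng/mL final. After 30 min at room temperature, cAMP was detected with cAMP-d2/anti-cAMP-cryptate (1 h) by fluorescence.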

Experiment [5] in a line: qHTS assay to identify small molecule agonists of the estrogen receptor alpha (ER-alpha) signaling pathway in the presence of an antagonist - cell viability counter screen (AID 1259386).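 Further: series mostly up to about 92 µM; cells exposed to compounds for 22 h at 37 °C before the viability read; nearly all actives have a fitted effect of over 30% in size.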 The gist of the method:
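Fluorescent CellTiter-Fluor viability signal from VM7Luc4E2 cells, with the reagent added during the final hour of a 22hr compound exposure at 37C in the presence of 10.0nM ICI-182,780.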

The target in experiment [6] is Progesterone receptor (Homo sapiens) (UniProt P06401). As to the kind of experiment: qHTS assay to identify small molecule agonists of the progesterone receptor (PR) signaling pathway (AID 1346784; calls by dose curve; further: nearly all actives have a fitted effect of over 30% in size). The gist of the method:
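Compounds were tested for PR agonism in HEK 293T cells bearing a beta-lactamase gene under UAS control. Treatment lasted 16 hr at 37C; signal came from fluorescence of a FRET substrate.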

For experiment [7] the target is unchanged. In words: qHTS assay to identify small molecule antagonists of the progesterone receptor (PR) signaling pathway (AID 1346795; active means well fitted inhibition curve with a large enough effect in the signal ratio in the repeat runs, not every such curve was filed as active; the % refers to the signal ratio; further: potency means the concentration at half of the fitted maximal effect). Put shortly: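 In HEK293T cells bearing the PR-UAS-bla reporter, compound effects on promegestone-driven (1 nM) beta-lactamase expression are assessed after 16 hr using a fluorescent FRET substrate incubated 2 hr at room temperature.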

A short description of experiment [8]: qHTS assay to identify small molecule antagonists of the progesterone receptor (PR) signaling pathway - cell viability counter screen (AID 1346798). Further: series mostly up to about 92 µM; nearly all actives have a fitted effect of over 50% in size. Put shortly: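 Following a 4 hr attachment, PR-UAS-bla HEK293T cells in charcoal-stripped FBS medium were exposed to compounds with R5020 for 16 hr; CellTiter-Glo was added and luminescence read after 30 min at room temperature.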

The nature of experiment [9]: qHTS assay to identify small molecule agonists of the progesterone receptor (PR) signaling pathway - cell viability counter screen (AID 1346799; calls by dose curve; further: nearly all actives have a fitted effect of over 45% in size). Put shortly:
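Here, 3,000 PR-UAS-bla HEK293T cells per well were treated with compounds for 16 hr after a 6 hr preincubation at 37C and 5% CO2; cell viability is the CellTiter-Glo luminescence signal.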

The nature of experiment [10]: qHTS assay to identify small molecule antagonists of the TGF-beta/Smad signaling pathway - cell viability counter screen (AID 1346824). Further: nearly all actives have a fitted effect of over 50% in size. The gist of the method: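 SBE-bla HEK 293T cells were plated overnight at 37 C, then given compounds in DMSO plus TGF-beta1 (added as 0.25 ng/mL solution) for 5 hr. After the bla read, CellTiter-Glo was added to the same wells and luminescence read after 30 min at room temperature.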

Experiment [11] can be described thus: qHTS assay to identify small molecule agonists of the TGF-beta/Smad signaling pathway - cell viability counter screen (AID 1346829). Further: top concentration of the series differs between compounds; nearly all actives have a fitted effect of over 45% in size. The gist of the method:
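CellTiter-Glo luminescence readout; SBE-bla HEK 293T cells, overnight plating, compound 5 hr at 37 C/5% CO2, then bla substrate 2 hr RT, then CellTiter-Glo 30 min RT.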

Experiment [12] is described as follows: qHTS assay to identify small molecule agonists of the TGF-beta/Smad signaling pathway (AID 1346859; active means well fitted activation curve with a large enough effect in the signal ratio in the repeat runs, not every such curve was filed as active; the % refers to the signal ratio; further: series mostly up to about 77 µM). Put shortly: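 Each well held 4,000 SBE-bla HEK 293T cells incubated overnight before compound addition; 5 hr later the cleavable FRET substrate went on for 2 hr at room temperature, and fluorescence was read at two emissions.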
Experiment [13] addresses Thyrotropin-releasing hormone receptor (Homo sapiens) (UniProt P34981). As to the kind of experiment: qHTS assay to identify small molecule antagonists of the thyrotropin-releasing hormone receptor (TRHR) signaling pathway (AID 1346877; active means well fitted inhibition curve with a large enough effect in the repeat runs, not every such curve was filed as active; further: potency means the concentration at half of the fitted maximal effect). The gist of the method:
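In this cell-based calcium flux format, HEK293 cells expressing TRHR received test compound for 5 min before the agonist TRH (1 nM final). Dye loading lasted 2 h at 37 °C.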

For experiment [14] the target is unchanged. In words: qHTS assay to identify small molecule agonists of the thyrotropin-releasing hormone receptor (TRHR) signaling pathway (AID 1346891; calls by dose curve; further: potency means the concentration at half of the fitted maximal effect; on activation: series mostly up to about 58 µM). Put shortly:
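Screening of agonists relied on calcium signalling in HEK293 cells expressing human TRHR: dye loading 2 h at 37 °C preceded compound addition and a 3-min fluorescence time course.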

Experiment [15] can be described thus: Human pregnane X receptor (PXR) small molecule agonists, qHTS cell viability counter screen (AID 1346977). Further: nearly all actives have a fitted effect of over 50% in size. The gist of the method:
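Tox21 qHTS format; PXR-Luc HepG2, 2,000/well, charcoal-stripped FBS 5%. Cpd exposure 24hr. Read: CellTiter-Fluor fluorescence, multiplexed with luciferase.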

Experiment [16] in a line: qHTS assay to identify small molecule agonists of the estrogen receptor beta (ER-beta) signaling pathway - cell viability counter screen (AID 1259380). Further: nearly all actives have a fitted effect of over 30% in size. Further: potency means the concentration at half of the fitted maximal effect. Put shortly: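 Viability of ER-beta-UAS-bla HEK293T cells was determined by CellTiter-Glo luminescence following 16 hr treatment with test compounds at 37C.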
Experiment [17] can be described thus: qHTS assay to identify small molecule antagonists of the estrogen receptor beta (ER-beta) signaling pathway - cell viability counter screen (AID 1259382). Further: series mostly up to about 92 µM; nearly all actives have a fitted effect of over 55% in size. The gist of the method: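 Tox21 10K library tested in qHTS format on ER-beta-bla HEK293T cells stimulated with 1nM E2; 16 hr treatment at 37C. Same-well CellTiter-Glo luminescence served as the cell viability measure.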

Experiment [18] addresses Estrogen receptor beta (Homo sapiens) (UniProt Q92731). In words: qHTS assay to identify small molecule antagonists of the estrogen receptor beta (ER-beta) signaling pathway (AID 1259378; active means well fitted inhibition curve with a large enough effect in the signal ratio in the repeat runs, not every such curve was filed as active; the % refers to the signal ratio; further: potency means the concentration at half of the fitted maximal effect). Put shortly:
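ER-beta-UAS-bla HEK293T (GripTite) cells in 2% charcoal-stripped FBS medium were preincubated 6 hr at 37C, dosed with compound, then stimulated with 1 nM E2 (final) for 16 hr; beta-lactamase reporter read by B/G FRET fluorescence after 2 hr substrate loading.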

Experiment [19] addresses Androgen receptor (Homo sapiens) (UniProt P10275). In words: qHTS assay to identify small molecule agonists of the androgen receptor (AR) signaling pathway in the presence of an antagonist (AID 1259381; calls by dose curve; further: nearly all actives have a fitted effect of over 15% in size). The gist of the method:
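Here, 15-concentration compound series were pin-transferred onto MDA-kb2 MMTV-luciferase cells already dosed with nilutamide (3.0uM final). After 16hr at 37C, ONE-Glo was added and luminescence read 30min later at room temperature.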

Values joined by “and” are separate entries in the source; they are usually repeats but may differ in a detail not shown here. Equal values may be shown once. Records with an inconclusive call do not appear. Some compounds were tested as several samples or in several runs, with calls that do not always agree. Active and inactive are the calls of the source. Unless noted, the call rests on the fitted dose curve; in most records, active means well fitted curve in the direction sought with a large enough effect in the repeat runs; inconclusive means weak or mixed curves; inactive means no such curve, though single readings can be large; an effect the other way counts as inactive or inconclusive.

Sequence of Thyrotropin-releasing hormone receptor (Homo sapiens) (P34981 whole entry, looked up): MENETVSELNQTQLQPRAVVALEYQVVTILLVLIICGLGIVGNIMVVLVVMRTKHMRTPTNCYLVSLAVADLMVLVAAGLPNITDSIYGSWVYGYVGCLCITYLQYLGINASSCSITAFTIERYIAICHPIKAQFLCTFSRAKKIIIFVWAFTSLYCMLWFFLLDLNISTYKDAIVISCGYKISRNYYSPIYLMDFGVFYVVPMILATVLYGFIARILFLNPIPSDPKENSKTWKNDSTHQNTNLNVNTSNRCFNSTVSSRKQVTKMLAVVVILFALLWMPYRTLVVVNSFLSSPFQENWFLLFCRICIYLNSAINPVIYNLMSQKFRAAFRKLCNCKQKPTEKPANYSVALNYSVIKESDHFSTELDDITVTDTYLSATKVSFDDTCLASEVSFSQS
Sequence of Progesterone receptor (Homo sapiens) (P06401 whole entry, looked up): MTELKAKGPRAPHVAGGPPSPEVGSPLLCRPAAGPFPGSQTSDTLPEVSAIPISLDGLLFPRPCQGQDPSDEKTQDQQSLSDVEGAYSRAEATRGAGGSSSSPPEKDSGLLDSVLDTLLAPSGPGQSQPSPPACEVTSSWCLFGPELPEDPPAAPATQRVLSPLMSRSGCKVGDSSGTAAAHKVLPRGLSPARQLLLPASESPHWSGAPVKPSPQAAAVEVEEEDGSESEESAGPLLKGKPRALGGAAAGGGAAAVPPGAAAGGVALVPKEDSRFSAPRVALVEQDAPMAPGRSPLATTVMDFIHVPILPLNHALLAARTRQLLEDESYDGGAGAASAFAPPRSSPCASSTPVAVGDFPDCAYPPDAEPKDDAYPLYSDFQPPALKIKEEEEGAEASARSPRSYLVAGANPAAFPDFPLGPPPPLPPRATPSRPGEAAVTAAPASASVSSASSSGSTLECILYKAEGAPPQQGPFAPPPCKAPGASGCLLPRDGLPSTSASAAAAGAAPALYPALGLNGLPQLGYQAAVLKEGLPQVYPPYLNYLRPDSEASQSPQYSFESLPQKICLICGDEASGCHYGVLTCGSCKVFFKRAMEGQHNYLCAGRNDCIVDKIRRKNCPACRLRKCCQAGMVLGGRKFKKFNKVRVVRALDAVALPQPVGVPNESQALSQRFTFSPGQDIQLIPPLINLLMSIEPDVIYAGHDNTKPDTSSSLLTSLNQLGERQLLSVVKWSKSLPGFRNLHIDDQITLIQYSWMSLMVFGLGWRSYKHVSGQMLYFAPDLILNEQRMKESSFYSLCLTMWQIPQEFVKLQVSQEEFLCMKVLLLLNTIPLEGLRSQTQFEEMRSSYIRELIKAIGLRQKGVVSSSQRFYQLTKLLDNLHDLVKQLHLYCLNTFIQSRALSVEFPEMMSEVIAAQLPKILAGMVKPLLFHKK
Sequence of Estrogen receptor beta (Homo sapiens) (Q92731 whole entry, looked up): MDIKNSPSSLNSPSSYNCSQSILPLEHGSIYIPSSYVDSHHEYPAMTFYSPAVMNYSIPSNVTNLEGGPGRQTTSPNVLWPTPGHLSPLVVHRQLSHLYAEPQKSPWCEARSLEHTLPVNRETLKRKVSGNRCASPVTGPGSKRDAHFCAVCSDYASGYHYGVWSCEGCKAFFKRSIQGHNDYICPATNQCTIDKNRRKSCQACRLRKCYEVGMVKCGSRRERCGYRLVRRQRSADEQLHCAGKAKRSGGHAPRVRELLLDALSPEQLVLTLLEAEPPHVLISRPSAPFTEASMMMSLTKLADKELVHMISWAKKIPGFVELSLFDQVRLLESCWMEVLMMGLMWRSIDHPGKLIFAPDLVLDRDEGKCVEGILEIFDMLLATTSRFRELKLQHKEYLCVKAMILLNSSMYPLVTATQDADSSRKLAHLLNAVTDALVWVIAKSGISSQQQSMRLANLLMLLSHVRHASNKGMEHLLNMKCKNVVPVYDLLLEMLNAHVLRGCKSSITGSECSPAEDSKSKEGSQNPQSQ
Sequence of Thyrotropin receptor (Homo sapiens) (P16473 whole entry, looked up): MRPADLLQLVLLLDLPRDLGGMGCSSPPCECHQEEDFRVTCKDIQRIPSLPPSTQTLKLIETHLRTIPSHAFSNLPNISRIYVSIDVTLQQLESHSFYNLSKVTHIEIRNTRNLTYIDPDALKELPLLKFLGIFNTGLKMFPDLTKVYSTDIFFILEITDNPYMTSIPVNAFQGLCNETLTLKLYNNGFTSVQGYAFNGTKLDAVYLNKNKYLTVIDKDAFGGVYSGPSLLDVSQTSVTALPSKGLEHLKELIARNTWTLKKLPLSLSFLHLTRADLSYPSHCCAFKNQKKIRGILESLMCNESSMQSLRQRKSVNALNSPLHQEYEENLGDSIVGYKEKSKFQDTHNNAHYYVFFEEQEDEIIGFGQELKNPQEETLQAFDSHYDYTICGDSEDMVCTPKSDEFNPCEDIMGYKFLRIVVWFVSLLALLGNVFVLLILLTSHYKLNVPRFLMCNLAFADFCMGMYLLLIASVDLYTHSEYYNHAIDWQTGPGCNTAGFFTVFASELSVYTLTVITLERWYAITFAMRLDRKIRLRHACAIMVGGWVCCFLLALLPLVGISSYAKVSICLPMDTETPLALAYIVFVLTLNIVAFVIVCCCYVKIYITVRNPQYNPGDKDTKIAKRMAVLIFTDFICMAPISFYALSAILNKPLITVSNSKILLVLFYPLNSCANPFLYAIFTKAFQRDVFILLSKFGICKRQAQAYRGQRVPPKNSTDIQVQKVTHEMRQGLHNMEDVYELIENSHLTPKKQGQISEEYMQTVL
Sequence of Androgen receptor (Homo sapiens) (P10275 whole entry, looked up): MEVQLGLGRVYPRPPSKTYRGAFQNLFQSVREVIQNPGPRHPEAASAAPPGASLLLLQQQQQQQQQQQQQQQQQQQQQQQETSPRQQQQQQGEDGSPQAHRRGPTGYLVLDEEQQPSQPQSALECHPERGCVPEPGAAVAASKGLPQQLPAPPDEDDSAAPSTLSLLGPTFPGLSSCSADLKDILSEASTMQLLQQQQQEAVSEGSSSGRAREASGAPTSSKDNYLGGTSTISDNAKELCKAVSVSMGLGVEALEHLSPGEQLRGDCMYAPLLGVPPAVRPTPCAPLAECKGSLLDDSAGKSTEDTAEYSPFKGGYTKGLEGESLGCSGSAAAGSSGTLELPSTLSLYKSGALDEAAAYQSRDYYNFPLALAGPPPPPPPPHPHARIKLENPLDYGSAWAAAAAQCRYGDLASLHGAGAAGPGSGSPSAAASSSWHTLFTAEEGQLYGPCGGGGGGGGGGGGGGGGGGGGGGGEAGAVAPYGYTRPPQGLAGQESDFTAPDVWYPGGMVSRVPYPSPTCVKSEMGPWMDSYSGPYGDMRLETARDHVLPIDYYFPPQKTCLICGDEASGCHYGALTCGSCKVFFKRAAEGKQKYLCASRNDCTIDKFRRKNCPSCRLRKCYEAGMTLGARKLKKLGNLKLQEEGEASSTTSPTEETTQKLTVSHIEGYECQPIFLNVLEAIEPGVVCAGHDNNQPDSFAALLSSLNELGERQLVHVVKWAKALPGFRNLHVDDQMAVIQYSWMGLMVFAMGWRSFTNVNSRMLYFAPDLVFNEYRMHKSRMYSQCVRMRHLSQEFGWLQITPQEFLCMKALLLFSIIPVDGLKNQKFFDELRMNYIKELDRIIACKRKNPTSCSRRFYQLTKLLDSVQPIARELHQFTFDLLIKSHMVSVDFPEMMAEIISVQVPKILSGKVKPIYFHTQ

As to `Oc1ccc(-c2ccccc2)cc1`, the Potency entry in experiment [1], in experiment [2], in experiment [5], in experiment [6], in experiment [8] and in [9] was “inactive” each time. Also, the Potency entry in experiment [10], in experiment [11], in [13], in experiment [14] and in experiment [15] was “inactive” throughout. Moreover, the compound was classed as inactive in experiment [3], in experiment [4] and in experiment [12]. Further, the Potency in [7] is 15.4 µM (active).
In the case of `CC(C)c1ccc(CO)cc1`, the Potency entry in experiment [16], in experiment [17], in experiment [2], in experiment [5], in experiment [6] and in experiment [7] was “inactive” in each case. Further, the Potency result in experiment [8], in experiment [9], in experiment [10], in experiment [11] and in experiment [15] was “inactive” each time. The call in [3], in [4] and in experiment [12] was inactive.
As to `CCCCCCOC(=O)c1ccccc1C(=O)OCCCCCC`, the Potency entry in experiment [16], in [17], in experiment [2], in experiment [5], in experiment [8] and in [9] was “inactive” throughout. Further, the Potency result in experiment [10], in experiment [11], in [13], in experiment [14] and in experiment [15] was “inactive” each time. The compound was classed as inactive in experiment [3], in experiment [4] and in experiment [12].
In the case of `CCOc1cc(C=O)ccc1O`, the Potency entry in [1], in experiment [16], in experiment [6], in experiment [7], in [8] and in [9] was “inactive” throughout. For the same compound, the Potency entry in [11], in [13], in experiment [14] and in [15] was “inactive” throughout. Further, the outcome in experiment [3], in experiment [4] and in [12] was inactive.
`CCN(CC)C(=O)SCc1ccc(Cl)cc1`: the Potency entry in experiment [16], in experiment [17], in experiment [2], in [5], in experiment [6] and in experiment [8] was “inactive” throughout. Further, the Potency entry in experiment [10], in [11], in [13], in experiment [14] and in experiment [15] was “inactive” throughout. In [3], the compound was called inactive. The Potency in experiment [7] is 25.1 µM (active) and 27.3 µM (active).
`COc1ccc(C=O)cc1`: the Potency entry in experiment [1], in [16], in experiment [17], in experiment [2], in [6] and in experiment [7] was “inactive” in each case. In addition, the Potency result in experiment [8], in experiment [9], in experiment [10], in experiment [11], in experiment [13] and in [14] was “inactive” each time. In experiment [15], the Potency entry is “inactive”. The outcome in experiment [3], in experiment [4] and in experiment [12] was inactive.
Consider `CCOCN(C(=O)CCl)c1c(C)cccc1CC`, for which the results for the Potency in [18] and in experiment [16] were 21.7 µM (active) and 48.6 µM (active), respectively. Further, the Potency result in [2], in experiment [5], in experiment [6], in experiment [8], in [9] and in experiment [11] was “inactive” throughout. Besides, the Potency entry in [13] and in experiment [14] was “inactive” throughout. Also, the compound was called inactive in experiment [3] and in [4].
Turning to `ClC1C(Cl)C(Cl)C(Cl)C(Cl)C1Cl` (stereo not given), the Potency entry in [18], in experiment [17], in experiment [5], in [6], in experiment [7] and in [8] was “inactive” each time. Further, the Potency entry in experiment [9], in [11], in experiment [13], in [14] and in [15] was “inactive” each time. Further, in experiment [16], the Potency entry is “inactive and 27.3 µM (active) and 54.5 µM (active)”. For the same compound, the outcome in [3] and in experiment [4] was inactive.
As to `CC(C)=CC1C(C(=O)OCc2coc(Cc3ccccc3)c2)C1(C)C` (stereo not given), the Potency result in [1], in [2], in experiment [5], in [6], in experiment [8] and in experiment [10] was “inactive” each time. For the same compound, the Potency entry in [11] and in experiment [15] was “inactive” in each case. Moreover, the compound was called inactive in [3]. Besides, the Potency in experiment [7] is 48.6 µM (active).
Turning to `Cc1ccc(OP(=O)(Oc2ccc(C)cc2)Oc2ccc(C)cc2)cc1`, the Potency entry in [1], in experiment [17], in experiment [5], in experiment [6], in experiment [9] and in experiment [10] was “inactive” in each case. For the same compound, the Potency result in experiment [11], in [13], in experiment [14] and in experiment [15] was “inactive” each time. Further, the Potency in experiment [16] is 68.5 µM (active); in experiment [7] it was 15.4 µM (active). Also, the outcome in experiment [3], in [4] and in experiment [12] was inactive.
`CC(C)(c1cc(Cl)c(O)c(Cl)c1)c1cc(Cl)c(O)c(Cl)c1`: the Potency result in experiment [1], in experiment [16], in experiment [17], in [6], in experiment [8] and in experiment [9] was “inactive” each time. Also, the Potency result in [10], in [11] and in [15] was “inactive” each time. The compound was classed as inactive in experiment [3], in [4] and in experiment [12]. Besides, the values for the Potency in experiment [7], in [13] and in [14] were 7.7 µM (active), 30.1 µM (active) and 34.7 µM (active), respectively.
Take `CCCCC(CC)COC(=O)c1ccc(C(=O)OCC(CC)CCCC)c(C(=O)OCC(CC)CCCC)c1` (stereo not given): the Potency entry in experiment [16], in experiment [19], in [17], in [5], in experiment [6] and in experiment [7] was “inactive” throughout. Further, the Potency entry in experiment [8], in experiment [9], in experiment [11], in [13], in [14] and in experiment [15] was “inactive” in each case. Further, the compound was called inactive in experiment [3] and in [4].
